Bioassay records deposited in PubChem BioAssay by Broad Institute.
Hits are enriched below; roughly 6.8% of the tested compounds scored in any of these assays.
C diff HTS = blocks growth of Clostridium difficile; Clostridium difficile clinical isolate growth, OD600, 24 h; active compounds read low; growth activity, negative = inhibition, % at 16 µg/mL (by protocol); hit rate 0.25% among 86,000; AID 1259249;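 active = mean growth activity at or below -80% and every replicate also at or below -80%; inconclusive = mean at or below -80% but some replicate above -80%; inactive = mean growth activity above -80%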;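 note: 0% = DMSO wells and -100% = levofloxacin 16 µg/mL wells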
T cruzi growth-1 = inhibitors of T. cruzi proliferation | inhibition, % at 8.34 µM | hit rate 5.9% among 77,000 | T. cruzi beta-gal in NIH3T3, GalScreen luminescence, 90 h;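 active = mean inhibition above about 93%, with at least 55% of replicates each passing it, limit read from the data, passing the limit was not always enough; inconclusive = only one of those two conditions holds; inactive = neither condition holds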
Pf Dd2 growth = P. falciparum Dd2 growth inhibition; SYBR Green, 72 h; active compounds read low; activity change, % at 10 µM; hit rate 2.3% among 94,000; AID 1159554; in the data active = activity change below about -80%; inconclusive = no clear call, values can overlap the other calls
T cruzi growth-2 = Trypanosoma cruzi proliferation inhibition; shares compounds with T cruzi growth-1; T. cruzi beta-gal in NIH3T3, GalScreen luminescence, 90 h; inhibition, % at 8.35 µM; hit rate 72% among 5,600; AID 651739;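 active = mean replicate inhibition above about 95% and at least 55% of replicates individually reaching it, limit read from the data; inconclusive = only one of the two criteria is met; inactive = neither criterion is met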
T cruzi growth-3 = blocks T. cruzi growth in NIH3T3 host cells; shares compounds with T cruzi growth-1; T. cruzi beta-gal in NIH3T3, GalScreen luminescence, 90 h; inhibition, % at 2.09 µM; hit rate 21% among 5,600;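 active = mean inhibition above about 95%, with at least 55% of replicates also reaching it, limit read from the data; inconclusive = meets just one of the two conditions; inactive = meets neither condition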;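 note: plate controls were neutral control median for no effect and positive control median for full effect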
3T3 cytotox = NIH/3T3 (mouse) viability loss | cytotoxicity (signal decrease), % at 8.35 µM | shares compounds with T cruzi growth-1 | hit rate 14% among 5,600 | NIH/3T3 viability, CellTiter-Glo ATP luminescence, 90 h;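 active = mean signal decrease across replicates above about 35% based on untreated-well scatter, with enough replicates individually passing, limit read from the data; inconclusive = no rule stated though some were filed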;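 note: 0% = median of neutral control wells and 100% = median of positive control wells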
3T3 cytotox 2 = kills mouse NIH/3T3 fibroblasts | shares compounds with T cruzi growth-1 | NIH/3T3 viability, CellTiter-Glo ATP luminescence, 90 h | inhibition, % at 24.9 µM | hit rate 56% among 5,600;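 active = mean loss of cell viability signal at or above a set limit, and enough replicates individually reaching it; inconclusive = meets only the mean limit or only the replicate share; inactive = meets neither condition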;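 note: 0% = median of neutral control wells and 100% = median of positive control wells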
* marks the source's active call; other numbers are inactive results; ? = inconclusive; / = no result shown; ! = not active in a repeat.

SMILES	C diff HTS	T cruzi growth-1	Pf Dd2 growth	T cruzi growth-2	T cruzi growth-3	3T3 cytotox	3T3 cytotox 2
CN1C(=O)c2cc(NC(=O)c3cccc(F)c3)ccc2OC[C@H]2O[C@H](CC(=O)NCc3ccccc3)CC[C@H]21	-0.1	42.1	-3.6	/	/	/	/
C[C@H](O)C#Cc1ccc2c(c1)O[C@@H](CN(C)Cc1ccncc1)[C@@H](C)CN([C@H](C)CO)S2(=O)=O	-1.1	89.9	2.1	/	/	/	/
C[C@H]1CN([C@@H](C)CO)C(=O)CCCn2cc(nn2)CO[C@H]1CN(C)S(=O)(=O)c1ccccc1F	/	11.7	13.7	/	/	/	/
C[C@@H]1CN([C@@H](C)CO)S(=O)(=O)c2ccc(C#CC(C)(C)O)cc2O[C@H]1CN(C)Cc1ccccc1	-11.3	83.3	-47.1	/	/	/	/
Cc1cccc(-c2ccc([C@@H]3[C@H](CO)N4CCCCN(Cc5cncnc5)C[C@@H]34)cc2)c1	0.2	86.1	-26.6	/	/	/	/
CN1C(=O)c2cc(NC(=O)c3cnccn3)ccc2OC[C@H]2O[C@@H](CC(=O)NC3CCC3)CC[C@H]21	-6.5	0.3	-8.9	/	/	/	/
CCC(=O)N(C)C[C@H]1Oc2ncc(C#CC(C)C)cc2C(=O)N([C@H](C)CO)C[C@@H]1C	-3.4	/	20.4	/	/	/	/
CCC(=O)N1C[C@@H]2[C@H](c3ccccc31)[C@@H](CO)N2Cc1ccccc1Cl	-2.0	5.2	-3.7	/	/	/	/
Cc1noc(C)c1S(=O)(=O)Nc1cccc2c1O[C@@H](CN(C)S(C)(=O)=O)[C@@H](C)CN([C@H](C)CO)C2=O	/	62.9	-18.8	/	/	/	/
COc1ccc(NC(=O)Nc2ccc3c(c2)C(=O)N([C@@H](C)CO)C[C@@H](C)[C@@H](CN(C)C(=O)Nc2cccc4ccccc24)OCCCC[C@@H](C)O3)cc1	6.5	?	-70.2	103.4*	74.2	6.5	-9.3
C[C@H](CO)N1C[C@H](C)[C@@H](CN(C)Cc2ccc(-c3ccccc3)cc2)Oc2ccc(NC(=O)Nc3ccc4c(c3)OCO4)cc2C1=O	16.7	47.2	-23.9	/	/	/	/
O=C(Nc1cccc(F)c1)N1CCCCN2[C@H](C1)[C@@H](c1ccc(C#Cc3cccnc3)cc1)[C@@H]2CO	4.0	89.1	-16.2	/	/	/	/
CN1c2ccc(-c3ccc(C#N)cc3)cc2[C@H]2[C@H](CCN2S(=O)(=O)c2cccc(F)c2)[C@@H]1CO	1.7	66.8	-8.9	/	/	/	/
COCC(=O)Nc1ccc2c(c1)C(=O)N(C)[C@@H]1CC[C@H](CC(=O)NC3CCCC3)O[C@@H]1CO2	-3.5	-1.1	-5.3	/	/	/	/
C[C@H](CO)N1C[C@H](C)[C@@H](CN(C)Cc2cccc(C(F)(F)F)c2)OCc2cn(nn2)CCCC1=O	0.5	16.8	-18.7	/	/	/	/
CCC(=O)N1CCCCN2[C@@H](CO)[C@@H](c3ccc(C#CCOC)cc3)[C@@H]2C1	-1.9	30.6	6.2	/	/	/	/
Cc1ccc(S(=O)(=O)Nc2ccc3c(c2)C(=O)N([C@@H](C)CO)C[C@H](C)[C@H](CN(C)S(=O)(=O)c2ccc(F)cc2)OCCCC[C@H](C)O3)cc1	-7.8	115.9*	-73.5	104.3*	66.9	-2.3	9.2
O=C1CN(S(=O)(=O)c2ccccc2)C[C@H]2[C@H](c3ccc(C#CCc4ccccc4)cc3)[C@H](CO)N12	-0.1	/	-63.3	/	/	/	/
O=C(Nc1ccccc1Cl)N1C[C@H]2[C@@H](c3ccccc31)[C@H](CO)N2Cc1ccccc1	9.0	99.7*	-9.2	82.2	8.2	-7.0	11.8
O=C(Nc1cc(F)ccc1F)N1CCCCN2[C@@H](CO)[C@H](c3ccc(-c4cccnc4)cc3)[C@@H]2C1	-0.5	?	-12.1	97.3*	33.7	0.3	14.4
O=C(C[C@H]1CC[C@@H]2[C@H](COC[C@@H](O)CN2Cc2cccc(C(F)(F)F)c2)O1)NCc1ccc(Cl)cc1	28.3	178.1*	-13.0	108.9*	24.4	47.2*	56.3*
C[C@@H]1CCCCO[C@@H](CN(C)Cc2ccccc2)[C@@H](C)CN([C@H](C)CO)C(=O)c2cc(NC(=O)Nc3ccc(C(F)(F)F)cc3)ccc2O1	19.5	?	31.6	89.4	115.3*	29.2	11.8
C[C@@H]1CN([C@@H](C)CO)C(=O)c2cc(C3=CCCCC3)cnc2O[C@H]1CN(C)C(=O)Cc1ccccc1	-6.0	?	-3.6	75.3	54.9	32.2	64.4*
C[C@H](CO)N1C[C@H](C)[C@H](CN(C)S(=O)(=O)c2ccccc2C#N)OCc2ccccc2-c2c(n(C)c3ccccc23)C1=O	-2.9	108.5*	-42.6	?	58.9	15.7	46.2*
COc1ccc(S(=O)(=O)Nc2cccc3c2O[C@@H](CN(C)C(=O)Nc2c(C)noc2C)[C@@H](C)CN([C@@H](C)CO)C3=O)cc1	-4.2	88.7	0.5	/	/	/	/
SMILES	C diff HTS	T cruzi growth-1	Pf Dd2 growth	T cruzi growth-2	T cruzi growth-3	3T3 cytotox	3T3 cytotox 2
C[C@H]1CN([C@@H](C)CO)C(=O)c2cc(C#CC3CCCCC3)cnc2O[C@@H]1CN(C)Cc1cncnc1	-5.8	60.8	-28.8	/	/	/	/
N#C[C@H]1[C@H](c2ccccc2-c2ccccc2F)[C@H](CO)N1C(=O)C1CCOCC1	-3.8	/	-73.1	/	/	/	/
C[C@@H]1CN([C@@H](C)CO)C(=O)c2cc(NC(=O)Nc3ccc(C(F)(F)F)cc3)ccc2O[C@@H](C)CCCCO[C@H]1CN(C)Cc1ccc(C(=O)O)cc1	-10.6	23.6	47.0	/	/	/	/
O=C(NCCCN1CCOCC1)[C@@H]1[C@@H](CO)[C@@H]2Cn3c(ccc(C4=CCCC4)c3=O)[C@H]1N2	4.9	?	16.2	51.5	10.9	16.8	-4.1
O=C(C1CCCC1)N1CC(=O)N2[C@H](CO)[C@@H](c3ccc(C#CCc4ccccc4)cc3)[C@@H]2C1	-14.2	/	?	/	/	/	/
C[C@@H]1CN([C@@H](C)CO)S(=O)(=O)c2ccc(-c3cccnc3)cc2O[C@@H]1CN(C)C(=O)c1ccc2c(c1)OCO2	-2.4	-61.8	20.8	/	/	/	/
C[C@@H]1CCCCO[C@@H](CN(C)S(=O)(=O)c2ccc(Cl)cc2)[C@H](C)CN([C@@H](C)CO)C(=O)c2cc(NS(=O)(=O)c3ccc(Cl)cc3)ccc2O1	5.5	61.3	1.4	/	/	/	/
C[C@@H]1CN([C@H](C)CO)C(=O)c2cccc(NS(=O)(=O)c3cn(C)cn3)c2O[C@@H]1CN(C)C(=O)Nc1ccc(C(F)(F)F)cc1	-2.2	-84.2	-9.1	/	/	/	/
CC(C)NC(=O)Nc1ccc2c(c1)CC(=O)N([C@H](C)CO)C[C@H](C)[C@@H](CN(C)S(=O)(=O)c1ccc(F)cc1)O2	3.1	51.2	-24.1	/	/	/	/
O=C(Nc1ccccc1)N1CCCCN2[C@H](C1)[C@H](c1ccc(-c3ccncc3)cc1)[C@@H]2CO	1.4	63.5	25.3	/	/	/	/
CCNC(=O)C[C@H]1CC[C@H]2[C@@H](COC[C@@H](O)CN2C(=O)Nc2ccc3c(c2)OCO3)O1	/	-6.9	-3.6	/	/	/	/
CCCN(C)C[C@H]1Oc2cc(C#Cc3cccc(F)c3)ccc2S(=O)(=O)N([C@H](C)CO)C[C@@H]1C	11.9	110.3*	/	112.0*	56.1	0.5	103.9*
N#C[C@H]1[C@@H](c2ccc(C#CC3(O)CCCC3)cc2)[C@@H](CO)N1C(=O)C1CCCC1	0.2	91.7	-22.5	/	/	/	/
C[C@H](CO)N1C[C@H](C)[C@@H](CN(C)C(=O)Nc2ccccc2)OCc2cn(nn2)CCCC1=O	-0.6	127.4*!	8.2	-24.8	-13.9	-9.6	-0.6
